Measurements: PubChem BioAssay (Tox21)
Where “and” joins values, the source holds several entries; their conditions need not be identical. Equal values may be shown once. Records with an inconclusive call do not appear. A call without a number means that no potency is given here. Where a structure was tested more than once in an assay, its records may differ in their call. Calls of active or inactive are those of the source. Unless noted, the call rests on the fitted dose curve.

Experiments:
[1] = molecular target: Nuclear receptor subfamily 1 group I member 3 (Homo sapiens) (UniProt Q14994); assay: qHTS assay to identify small molecule agonists of the constitutive androstane receptor (CAR) signaling pathway (AID 1224839; active means well fitted curve in the direction sought with a large enough effect in the repeat runs; an effect the other way counts as inactive or inconclusive; further: nearly all actives have a fitted effect of over 15% in size; further: potency means the concentration at half of the fitted maximal effect;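 on activation: HepG2 cells stably carrying human CAR and a CYP2B6 luciferase reporter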); conditions: HepG2 hCAR CYP2B6-luciferase, agonist mode, 24 h; series mostly up to 92.4 µM
How it was run: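 HepG2 cells stably expressing hCAR and a CYP2B6-2.2kb luciferase reporter were treated with compounds at 15 concentrations plus 0.75 uM PK11195 (final) for 24 h at 37 C; luminescence was read after ONE-Glo addition.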

[2] = qHTS assay to identify small molecule antagonists of the estrogen related receptor signaling pathway with the pleiotropic PPARgamma coactivator (PGC) from Tox21 10K library - cell viability counter screen (AID 1224840; active means well fitted cell-killing curve with a large enough effect in the repeat runs, not every such curve was filed as active; further: nearly all actives have a fitted effect of over 40% in size; further: potency means the concentration at half of the fitted maximal effect); conditions: PGC/ERR reporter cells viability, CellTiter-Fluor, 17.5 h; series mostly up to 92.4 µM
How it was run: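 Seeded PGC/ERR cells (2,000/well, 6 h, 37 C/5% CO2) get compound by pin tool; 17.5 h incubation at 37 C; CellTiter-Fluor added, 30 min, fluorescence measured.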

[3] = molecular target: Thyrotropin receptor (Homo sapiens) (UniProt P16473); assay: qHTS assay to identify small molecule agonists of the thyroid stimulating hormone receptor (TSHR) signaling pathway (AID 1224843); conditions: TSHR-HEK293 cells, cAMP HTRF, agonist mode, 30 min; series mostly up to 92.4 µM; further: nearly all actives have a fitted effect of over 45% in size
How it was run: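 Agonist activity read as cAMP rise via d2/cryptate HTRF competition, 1 h room-temperature detection, in HEK293 cells expressing TSHR. Fifteen-point titrations, each run in triplicate, with a 30 min room-temperature incubation beforehand.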

[4] = qHTS assay to identify small molecule agonists of the hypoxia (HIF-1) signaling pathway - cell viability counter screen (AID 1224844); conditions: HRE-bla ME-180 viability, CellTiter-Glo luminescence, 17 h; series mostly up to 76.8 µM; further: nearly all actives have a fitted effect of over 50% in size; further: potency means the concentration at half of the fitted maximal effect
How it was run: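 HRE-bla ME-180; 0.5% dFBS; cpd 17 h, 37C, 5% CO2; CellTiter-Glo lum., 30 min RT, post-FRET read, same wells.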

[5] = qHTS assay to identify small molecule agonists of the hypoxia (HIF-1) signaling pathway (AID 1224846; active means well fitted activation curve with a large enough effect in the signal ratio in the repeat runs, not every such curve was filed as active; the % refers to the signal ratio); conditions: HRE-bla ME-180 cells, beta-lactamase ratio, 17 h; series mostly up to 76.8 µM
How it was run: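 Reporter induction in HRE-bla ME-180 cells is taken as agonism: cells sit 5 hrs after plating, receive compounds or DMSO only, incubate 17 hrs at 37C under 5% CO2, and are loaded with CCF4-AM for beta-lactamase FRET measurement.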

[6] = qHTS assay to identify small molecule agonists of H2AX - cell viability counter screen (AID 1224847); conditions: CHO-K1 viability, CellTiter-Glo luminescence, 3 h; series mostly up to 154 µM; further: nearly all actives have a fitted effect of over 30% in size; further: potency means the concentration at half of the fitted maximal effect
How it was run: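 Wild-type CHO-K1 cells (10% FBS medium) were plated overnight at 37C, exposed to compounds at 15 concentrations for 3 hr at 37C (0.76% DMSO final), and viability was read as CellTiter-Glo luminescence after 30 min at room temperature.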

[7] = qHTS assay to identify small molecule agonists of H2AX (AID 1224845; active means well fitted activation curve with a large enough effect in the signal ratio in the repeat runs, not every such curve was filed as active; the % refers to the signal ratio); conditions: CHO-K1 phospho-H2AX Ser139 HTRF, 3 h; series mostly up to 154 µM
How it was run: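 Phospho-H2AX Ser139 measured by HTRF (ex 320 nm; em 665 and 620 nm) after 24 hr antibody incubation. Compounds, 15 concentrations, 0.76% DMSO, were applied to CHO-K1 cells for 3hr at 37C before lysis.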

[8] = qHTS assay to identify small molecule antagonists of the estrogen related receptor signaling pathway with the pleiotropic PPARgamma coactivator (PGC) from Tox21 10K library (AID 1224841; call rule not given here; further: actives are mostly falling curves and most rising ones were filed inactive; nearly all actives have a fitted effect of over 50% in size); conditions: PGC/ERR reporter cell line, ONE-Glo luciferase, 18 h; series mostly up to 92.4 µM
How it was run: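 Test chemicals dissolved in DMSO were applied to pre-incubated (6 h) PGC/ERR cells at 2,000 cells/well for an 18 h, 37 C treatment; reporter luminescence was then read using One-Glo.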

[9] = qHTS assay to identify small molecule agonists of the estrogen related receptor signaling pathway with the pleiotropic PPARgamma coactivator (PGC) from Tox21 10K library (AID 1224842; active means well fitted curve in the direction sought with a large enough effect in the repeat runs; an effect the other way counts as inactive or inconclusive; further: nearly all actives have a fitted effect of over 15% in size); conditions: PGC/ERR reporter cell line, luciferase ONE-Glo, 18 h; series mostly up to 92.4 µM
How it was run: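 Luminescence from One-Glo (30 min, room temperature) measured after PGC/ERR cells had 18 h at 37 C with pinned compound (23 nL in DMSO). Cells had been seeded at 2,000 per well and pre-incubated 6 h.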

[10] = qHTS assay to identify small molecule antagonists of the estrogen related receptor (ERR) signaling pathway from Tox21 library (AID 1224848; active means well fitted curve in the direction sought with a large enough effect in the repeat runs; an effect the other way counts as inactive or inconclusive; further: nearly all actives have a fitted effect of over 50% in size); conditions: ERR reporter cell line, luciferase antagonist mode, 18 h; series mostly up to 92.4 µM
How it was run: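 Luciferase luminescence (ONE-Glo, 30 min room temperature) was the read-out. Cells of the NTP-supplied ERR line, 2,000 per well, were given 6 h at 37 C before compound addition in DMSO and 18 h exposure at 37 C.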

Sequence of Nuclear receptor subfamily 1 group I member 3 (Homo sapiens) (Q14994 whole entry, looked up): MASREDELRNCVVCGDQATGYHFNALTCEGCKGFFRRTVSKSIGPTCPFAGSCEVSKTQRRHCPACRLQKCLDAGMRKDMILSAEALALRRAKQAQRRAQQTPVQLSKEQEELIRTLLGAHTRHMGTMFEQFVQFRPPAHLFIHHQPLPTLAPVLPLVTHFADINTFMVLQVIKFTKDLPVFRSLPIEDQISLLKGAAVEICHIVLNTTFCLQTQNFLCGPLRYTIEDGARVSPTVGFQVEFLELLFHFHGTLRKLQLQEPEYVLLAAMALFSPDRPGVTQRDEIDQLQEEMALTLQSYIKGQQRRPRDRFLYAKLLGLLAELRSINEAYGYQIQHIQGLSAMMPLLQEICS
Sequence of Thyrotropin receptor (Homo sapiens) (P16473 whole entry, looked up): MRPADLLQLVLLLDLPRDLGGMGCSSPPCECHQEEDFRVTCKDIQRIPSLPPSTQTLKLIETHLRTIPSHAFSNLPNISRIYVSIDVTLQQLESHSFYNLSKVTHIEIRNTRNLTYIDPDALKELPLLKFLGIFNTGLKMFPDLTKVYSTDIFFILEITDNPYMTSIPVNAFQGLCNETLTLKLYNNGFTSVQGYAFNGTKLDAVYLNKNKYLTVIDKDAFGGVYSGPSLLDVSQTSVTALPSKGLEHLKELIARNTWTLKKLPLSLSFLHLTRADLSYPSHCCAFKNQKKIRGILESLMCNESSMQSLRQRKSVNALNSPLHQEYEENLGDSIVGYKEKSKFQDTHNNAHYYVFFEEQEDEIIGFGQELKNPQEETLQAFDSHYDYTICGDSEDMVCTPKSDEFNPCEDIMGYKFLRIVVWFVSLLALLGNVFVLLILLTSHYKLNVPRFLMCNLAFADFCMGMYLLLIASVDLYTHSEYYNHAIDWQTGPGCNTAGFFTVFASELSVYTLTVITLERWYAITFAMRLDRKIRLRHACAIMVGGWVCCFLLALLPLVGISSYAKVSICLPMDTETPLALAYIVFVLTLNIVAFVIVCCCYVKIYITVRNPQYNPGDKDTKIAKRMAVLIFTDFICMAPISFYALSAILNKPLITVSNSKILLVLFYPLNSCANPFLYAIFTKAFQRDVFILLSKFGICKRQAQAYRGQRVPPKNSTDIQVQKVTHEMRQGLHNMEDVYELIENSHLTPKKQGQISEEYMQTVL

Row | Compound | Potency [1] | Potency [2] | Potency [3] | Potency [4] | outcome [5] | Potency [6] | Potency [7] | Potency [8] | outcome [9] | Potency [10]
1 | c1ccc(OP(Oc2ccccc2)Oc2ccccc2)cc1 | inactive | inactive | inactive | inactive | inactive | inactive | – | – | – | –
2 | CN(C)[C@@H]1C(=O)C(C(N)=O)=C(O)[C@@]2(O)C(=O)C3=C(O)c4c(O)cccc4[C@@](C)(O)[C@H]3C[C@@H]12 | inactive | inactive | inactive | inactive | – | inactive | – | – | – | –
3 | CCN(CC)CCO | inactive | inactive | inactive | inactive | inactive | inactive | – | – | – | –
4 | O=C1CCCN1 | inactive | inactive | inactive | inactive | – | inactive | inactive | – | – | –
5 | O=NN1CCCCCCC1 | inactive | inactive | inactive | inactive | inactive | inactive | inactive | – | – | –
6 | [O-][Cl+2]([O-])O | inactive | inactive | inactive | inactive | – | inactive | – | – | – | –
7 | CC(C)(Cl)Cl | inactive | inactive | inactive | inactive | inactive | inactive | – | – | – | –
8 | CCCC1COC(Cn2cncn2)(c2ccc(Cl)cc2Cl)O1 (centres undefined) | 62.3 µM (active) and 61.1 µM (active) | 61.1 µM (active) | inactive | inactive | inactive | 115 µM (active) | inactive | – | – | –
9 | O=c1n(Cl)c(=O)n(Cl)c(=O)n1Cl | inactive | inactive | inactive | inactive | inactive | inactive | inactive | – | – | –
10 | Cc1ccccc1O | inactive | inactive | inactive | inactive | – | inactive | inactive | – | – | –
11 | Oc1ccccc1Cl | inactive | inactive | inactive | inactive | inactive | inactive | inactive | – | – | –
12 | CCOP(=S)(OCC)Oc1cnc2ccccc2n1 | inactive and 30.6 µM (active) | inactive | inactive | inactive | inactive | inactive | inactive | – | – | –
13 | C1CC2OC2CC1C1CO1 (centres undefined) | inactive | inactive | inactive | inactive | – | inactive | inactive | – | – | –
14 | CCNc1nc(NC(C)C)nc(SC)n1 | 48.6 µM (active) | inactive | inactive | inactive | – | inactive | inactive | – | – | –
15 | CCC[N+](=O)[O-] | inactive | 37.9 µM (active) and inactive | inactive | 4.81 µM (active) and inactive | – | inactive | – | – | – | –
16 | CC(C)=C[C@@H]1[C@@H](C(=O)OCc2coc(Cc3ccccc3)c2)C1(C)C | 17.2 µM (active) and inactive | inactive | inactive | inactive | – | inactive | inactive | – | – | –

Row | Compound | Potency [1] | Potency [2] | Potency [3] | Potency [4] | outcome [5] | Potency [6] | Potency [7] | Potency [8] | outcome [9] | Potency [10]
17 | NCC(O)c1ccc(O)cc1 (centres undefined) | inactive | inactive | inactive | inactive | inactive | inactive | inactive | – | – | –
18 | C=CCO | inactive | inactive | inactive | inactive | – | inactive | – | – | – | –
19 | ClCc1cccnc1 | inactive | inactive | inactive | inactive | inactive | inactive | inactive | – | – | –
20 | O=c1[nH]c2ccccc2c(=O)o1 | inactive | inactive | inactive | inactive | inactive | inactive | – | – | – | –
21 | C1CN2CCN1CC2 | inactive | inactive | inactive | inactive | inactive | inactive | inactive | – | – | –
22 | c1ccc2c(c1)oc1ccccc12 | inactive | inactive | inactive | inactive | inactive | inactive | inactive | – | – | –
23 | c1ccc2c(c1)Oc1ccccc1O2 | inactive | inactive | inactive | inactive | – | inactive | inactive | – | – | –
24 | CCC12COCN1COC2 | inactive | inactive | inactive | inactive | – | inactive | inactive | – | – | –
25 | O=[N+]([O-])c1ccc([As](=O)(O)O)cc1 | inactive | inactive | inactive | inactive | – | inactive | inactive | – | – | –
26 | Cc1[nH]c(=O)n(C(C)(C)C)c(=O)c1Cl | inactive | inactive | inactive | inactive | – | inactive | inactive | – | – | –
27 | O=C(O)c1ccccn1 | inactive | inactive | – | inactive | inactive | inactive | – | – | – | –
28 | O=S(=O)(c1ccc(O)cc1)c1ccc(O)cc1 | inactive | inactive | – | inactive | inactive | inactive | – | – | – | –
29 | OC(O)C(Cl)(Cl)Cl | – | inactive | inactive | inactive | – | inactive | – | inactive | inactive | inactive
30 | CC1C=[C-]C=C1.[C-]#[O+].[C-]#[O+].[C-]#[O+].[Mn] | – | inactive | inactive | inactive | inactive | inactive | – | – | – | –
31 | COP(N)(=O)SC (centres undefined) | inactive | inactive | – | inactive | inactive | inactive | inactive | – | – | –
